Experimental data published in PubChem BioAssay.
“And” between values parts separate entries of the source, which are not always exact repeats. Identical values can stand only once. The source made the active and inactive calls.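 Rule for the calls, unless noted: active = compounds whose cell count with miR-34 switched on is under 0.7 times the count with it off; inactive = the rest.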

Tests used:
[1] = viability loss with induced miR-34 in A549 – imaging, A549 dox-inducible miR-34, nuclei and caspase counts, primary screen (AID 1347080); conditions: A549 miR-34 inducible, Hoechst nuclei count, 48 h; note: test concentration not given here
[2] = MELAS cybrid and Rieske KO viability enhancers – cell-based, MELAS cybrids, Rieske KO mouse fibroblasts, CellTiter-Glo, primary screen (AID 1508586;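 active = mean z-score across replicates of 1.96 or higher in either the MELAS or the Rieske mutant cell line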;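 note: test concentration not given here; z relative to plate mean and SD of compound and empty wells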); conditions: low glucose
[3] = galactose survival enhancers in mitochondrial complex I cybrids – cell-based, galactose medium, ATP luminescence, primary screen (AID 1645843;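 active = z-score of at least 1.8 in each of two replicates, scored against plate mean and spread of sample wells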;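 note: positive z means more ATP and so rescue of galactose-driven cybrid death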); conditions: complex I mutant cybrid cells, 72 h, stronger effect = higher value
[4] = stronger effect = lower value, cell number ratio, induced over uninduced
[5] = measured here: relative caspase fold change +Dox/-Dox
[6] = measured here: total cells with miR-34 induction, stronger effect = lower value
[7] = measured here: total cells without miR-34 induction
[8] = MELAS cybrid survival, CellTiter-Glo 48 h, stronger effect = higher value
[9] = Rieske KO mouse fibroblast survival, CellTiter-Glo 72 h

Row | Compound | fold change [1, 4] | fold change [1, 5] | cell count [1, 6] | cell count [1, 7] | z-score [2, 8] | z-score [2, 9] | z-score [3]
1 | O=C(NCCOc1cccnc1)c1ccc2ncsc2c1 | 0.858 (inactive) | 1.5 | 7900 | 9210 | 0.0996 (inactive) | -0.557 | -0.56 (inactive)
2 | O=C(C=Cc1ccc(O)c(O)c1)NCCc1ccc(O)cc1 | 0.861 (inactive) | 0.612 | 8240 | 9580 | -0.586 (inactive) | -0.131 | 0.38 (inactive)
3 | CCC(C)n1ncn(-c2ccc(N3CCN(c4ccc(OCC5CO[C@](Cn6cncn6)(c6ccc(Cl)cc6Cl)O5)cc4)CC3)cc2)c1=O (stereo partly specified) | 0.844 (inactive) and 0.945 (inactive) | 0.375 and 1.03 | 6320 and 8160 | 7490 and 8630 | 0.58 (inactive) and -0.288 (inactive) | -0.239 and 0.0468 | -2.34 (inactive)
4 | CCN(CCc1ccccn1)C(=O)c1cc(-c2cnc(N)nc2)nc2c(C)cccc12 | 0.904 (inactive) | 1.79 | 8640 | 9560 | -0.0572 (inactive) | -0.177 | 0.51 (inactive)
5 | CS(=O)(=O)c1ccc(C(=N)N)cc1 | 0.887 (inactive) | 0.391 | 8670 | 9770 | 0.807 (inactive) | -0.298 | 0.2 (inactive)
6 | CN(Cc1nc2ccc(Cl)cc2[nH]1)C(=O)c1n[nH]c2ccccc12 | 0.846 (inactive) | 1.41 | 6230 | 7360 | -0.529 (inactive) | 0.953 | 1.46 (inactive)
7 | Cc1cc(NC(=O)Cn2ccc(-c3ncnn3C)n2)n(C2CCCCC2)n1 | 0.953 (inactive) | 1.19 | 9860 | 10400 | 0.129 (inactive) | -0.435 | -0.55 (inactive)
8 | NC(=O)c1ccccc1-c1cccc2ccccc12 | 0.84 (inactive) | 1.62 | 7950 | 9470 | -0.37 (inactive) | 0.135 | -0.38 (inactive)
9 | O=S(=O)(O)CCCN1CCOCC1 | 0.928 (inactive) | 0.665 | 8750 | 9420 | 0.595 (inactive) | -0.353 | 0.105 (inactive)
10 | COc1ccccc1C(=O)N1CCC(n2cc(-c3ccccn3)nn2)CC1 | 0.917 (inactive) | 1.29 | 8760 | 9560 | 0.129 (inactive) | -0.319 | -0.23 (inactive)
11 | O=C(O)c1cnc(-c2ccccc2)[nH]1 | 0.939 (inactive) | 0.271 | 8980 | 9570 | -0.137 (inactive) | -0.215 | 0.375 (inactive)
12 | COc1ccc(CN(C)C(=O)Nc2nc(C)n(C)n2)c2cccnc12 | 0.889 (inactive) | 0.916 | 8870 | 9980 | 0.16 (inactive) | -0.562 | -0.55 (inactive)
13 | Cc1nc(C)c(-c2ccnc(N)n2)s1 | 0.869 (inactive) | 0.21 | 8060 | 9270 | 0.483 (inactive) | -0.306 | -0.255 (inactive)
14 | CC(=O)C=Cc1cn(C)c2ccccc12 | 0.824 (inactive) | 0.579 | 7690 | 9340 | 1.15 (inactive) | 0.123 | 0.49 (inactive)
15 | CC1(C)CC(=O)c2c(N)ncnc2C1 | 0.894 (inactive) | 0.392 | 9160 | 10200 | 0.568 (inactive) | -0.422 | 0.725 (inactive)
16 | Cc1c(Br)c(=O)oc2c(Br)c(O)ccc12 | 0.86 (inactive) | 0.806 | 8490 | 9870 | 0.723 (inactive) | -0.168 | -0.145 (inactive)
17 | CC(NC(=O)OCc1ccccc1)C(=O)O (stereo unspecified) | 0.909 (inactive) | 0.337 | 9090 | 10000 | 0.137 (inactive) | 0.148 | 0.185 (inactive)
18 | c1cc(CN2CCN3CCCC3C2)n(-c2nccs2)c1 (stereo unspecified) | 0.908 (inactive) | 1.4 | 8290 | 9130 | 0.256 (inactive) | -0.144 | -0.595 (inactive)
19 | Cc1cc(C)nc(-c2cnn(CC(=O)Nc3cnn(C)n3)c2)n1 | 0.881 (inactive) | 1.67 | 8470 | 9620 | 0.0131 (inactive) | -0.562 | -0.525 (inactive)
20 | Cc1nc(C(=O)O)nn1-c1cc(Cl)cc(Cl)c1 | 0.931 (inactive) | 0.603 | 8310 | 8930 | -0.498 (inactive) | -0.479 | 0.61 (inactive)
21 | Cc1ccc(S(=O)(=O)NCCCOC(=O)Nc2ccncc2)cc1 | 0.881 (inactive) | 0.547 | 7920 | 8990 | 0.675 (inactive) | -0.0111 | -0.675 (inactive)
22 | Cc1ccc2nc(C3CCCN3c3ncc(C)c(-c4cnn(C)c4)n3)[nH]c2c1 (stereo unspecified) | 0.91 (inactive) | 1.37 | 7980 | 8770 | -0.0346 (inactive) | 0.328 | -0.325 (inactive)
23 | Cc1cc(C(=O)Nc2ccc3c(c2)CC(=O)N3)c(C)o1 | 0.929 (inactive) | 1.42 | 9120 | 9820 | -0.11 (inactive) | -0.503 | -0.465 (inactive)
24 | O=C1CC(c2ccc(O)cc2)Oc2cc(O)ccc21 (stereo unspecified) | 0.9 (inactive) | 0.718 | 8540 | 9500 | 0.67 (inactive) | -0.313 | 0.305 (inactive)

Row | Compound | fold change [1, 4] | fold change [1, 5] | cell count [1, 6] | cell count [1, 7] | z-score [2, 8] | z-score [2, 9] | z-score [3]
25 | CC(=O)NCC1CN(c2ccc(N3CCOCC3)c(F)c2)C(=O)O1 (stereo unspecified) | 0.917 (inactive) and 0.981 (inactive) | 1.72 and 0.989 | 6880 and 7480 | 7500 and 7630 | -0.285 (inactive) | 0.466 | 0.65 (inactive)
26 | O=C(O)CSc1nnc(-c2ccc([N+](=O)[O-])o2)o1 | 0.911 (inactive) | 0.48 | 8530 | 9370 | -1.16 (inactive) | 0.209 | 0.17 (inactive)
27 | O=C(O)c1ccc(-c2ccccc2[N+](=O)[O-])o1 | 0.891 (inactive) | 0.452 | 8650 | 9710 | -0.508 (inactive) | -0.463 | 0.32 (inactive)
28 | COc1ccc2c(c1)CCN(C(=O)Nc1n[nH]c(-c3ccco3)n1)C2 | 0.87 (inactive) | 1.45 | 7950 | 9130 | 0.18 | 3.56 | 0.245 (inactive)
29 | CCn1ccnc1CN(C)C(=O)c1cc(-c2cnc(N)nc2)nc2c(C)cccc12 | 0.899 (inactive) | 1.48 | 8320 | 9260 | -1.11 (inactive) | 1.17 | 1.16 (inactive)
30 | COc1cccc2c(=O)n(Cc3ccc4nonc4c3)cnc12 | 0.912 (inactive) | 1.93 | 8180 | 8980 | 0.215 (inactive) | -0.341 | -0.545 (inactive)
31 | CCCn1ncc(-c2ccnc(NCc3cc(CC)no3)n2)c1C | 0.843 (inactive) | 1.57 | 6710 | 7960 | -0.178 (inactive) | -0.0436 | -0.59 (inactive)
32 | Cc1nsc(NC(=O)N2CCCC(C)(O)C2)n1 (stereo unspecified) | 0.901 (inactive) | 0.878 | 9190 | 10200 | -0.195 (inactive) | -0.423 | -0.565 (inactive)
33 | CN1CCN(Cc2ccc(-c3nc(-c4cccnc4)cc(=O)[nH]3)cc2)CC1 | 0.911 (inactive) | 1.1 | 8750 | 9610 | -0.317 (inactive) | -0.261 | -0.55 (inactive)
34 | NCc1ccc(-c2cccs2)cc1 | 0.89 (inactive) | 0.746 | 8580 | 9650 | -0.349 (inactive) | -0.59 | 0.51 (inactive)
35 | O=C(O)c1ccc(-c2ccccc2OC(F)(F)F)o1 | 0.872 (inactive) | 0.264 | 8780 | 10100 | -0.488 (inactive) | 0.181 | 0.04 (inactive)
36 | O=C(NCC(c1ccccc1)c1ccccc1)Nc1nncs1 | 0.844 (inactive) | 1.57 | 7570 | 8970 | -0.117 | 3.64 | 1.59 (inactive)
37 | COc1cccc(-n2cc(-c3ccnc(NCCc4cnc[nH]4)n3)cn2)c1 | 0.891 (inactive) | 1.29 | 7850 | 8810 | -0.718 (inactive) | 0.696 | 1.87 (inactive)
38 | CCCCNS(=O)(=O)c1ccccc1 | 0.925 (inactive) | 0.335 | 8780 | 9480 | -0.187 (inactive) | 0.108 | 0.175 (inactive)
39 | O=S(=O)(O)CCNC1CCCCC1 | 0.931 (inactive) | 0.147 | 9490 | 10200 | 0.282 (inactive) | -0.218 | 0.78 (inactive)
40 | Nc1nc2cc(C(=O)N3CCN(C(=O)c4ccco4)CC3)ccc2s1 | 0.879 (inactive) | 1.74 | 8870 | 10100 | -0.277 (inactive) | -0.24 | -0.565 (inactive)
41 | O=C1CN(C(=O)Nc2nncs2)CCN1Cc1cccc(F)c1 | 0.896 (inactive) | 1.07 | 9320 | 10400 | 0.315 (inactive) | -0.441 | -0.53 (inactive)
42 | O=C(O)C=Cc1ccccc1O | 0.911 (inactive) | 0.83 | 8740 | 9590 | 0.0698 (inactive) | 0.0548 | 0.245 (inactive)
43 | COc1ccc(CCNCC(O)COc2cccc(C)c2)cc1OC (stereo unspecified) | 0.915 (inactive) | 0.555 | 8400 | 9170 | -1.33 (inactive) | 0.533 | -0.99 (inactive)
44 | CCNC(=O)c1cccnc1N1CCN(c2ccc(Cl)cc2)CC1 | 0.873 (inactive) | 0.821 | 7830 | 8970 | -0.247 | 2.02 | 0.35 (inactive)
45 | Cc1ccc(Cn2nccc2NC(=O)Cn2cc(-c3ccc(F)cc3)cn2)o1 | 0.895 (inactive) | 0.589 | 8330 | 9310 | -0.0022 (inactive) | -0.187 | 1.75 (inactive)
46 | CN1CCC(CN(C)Cc2ccc(-c3nc(-c4ccncc4)cc(=O)[nH]3)cc2)CC1 | 0.939 (inactive) | 1.26 | 9330 | 9930 | 0.0899 (inactive) | 0.164 | -0.495 (inactive)
47 | CCn1nccc1NC(=O)Cn1cc(-c2ccc(C(=O)N3CCCC3)cn2)cn1 | 0.832 (inactive) | 1.64 | 7850 | 9430 | 0.812 (inactive) | -0.539 | -0.57 (inactive)
48 | COc1ncccc1C(=O)N1CCOc2ccccc21 | 1 (inactive) | 1.28 | 8450 | 8420 | 0.0792 (inactive) | -0.0817 | -0.395 (inactive)
